Results reported in PubChem BioAssay (NCATS).
Inconclusive results are not listed. Where a call stands in place of a potency, no number is given. Calls of active or inactive are those of the source. Calls come from the whole dose curve; as a rule, active = well fitted inhibition curve with a large enough effect; inconclusive = small, poorly fitted or top-dose-only effect; inactive = no such curve, though single readings can be large or run the other way.
Potency is the fitted concentration of half-maximal effect.

Test: Primary qHTS for inhibitors of nuclear receptor binding SET domain protein 2 (NSD2) in an RCH-ACV wild type WT cells (2C) (AID 1645877); note: nearly all actives have a fitted effect of over 70% in size
Conditions: RCH-ACV (leukaemia line) NSD2 WT (2C) viability, CellTiter-Glo, 72 h; series mostly up to 44.9 µM
With CCOc1nc2cccc(C(=O)O)c2n1Cc1ccc(-c2ccccc2-c2nn[nH]n2)cc1 the Potency was “inactive”.
For O=C(O)c1ccccc1O, the Potency was “inactive”.
For CC/C=C(\C(=O)N[C@@H]1C(=O)N2C(C(=O)OCOC(=O)C(C)(C)C)=C(COC(N)=O)CS[C@H]12)c1csc(N)n1, the Potency was “inactive”.
In the case of CCn1cc(C(=O)O)c(=O)c2cnc(N3CCNCC3)nc21, the Potency is reported as “inactive”.
In the case of CCCCC/C(C=O)=C\c1ccccc1, the Potency is reported as “inactive”.
For CC(O)COc1ccccc1 (configuration not stated), the Potency was “inactive”.
In the case of Cc1ncc(COP(=O)(O)O)c(C=O)c1O, the Potency is reported as “inactive”.
With Cc1ncc([N+](=O)[O-])n1CC(O)CCl (configuration not stated) the Potency was “inactive”.
With C[C@H]1O[C@H](O[C@H]2[C@H](O)[C@@H](O)[C@@H](O[C@H]3[C@H](O)[C@@H](O)[C@H](O)O[C@@H]3CO)O[C@@H]2CO)[C@H](O)[C@@H](O)[C@@H]1N[C@H]1C=C(CO)[C@@H](O)[C@H](O)[C@H]1O the Potency was “inactive”.
With NC1CCN(c2cccc(Cl)n2)CC1 the Potency was “inactive”.
In the case of O=C1c2c(O)cccc2Cc2cccc(O)c21, the Potency is reported as “inactive”.
With NS(=O)(=O)c1cc2c(cc1C(F)(F)F)NC(Cc1ccccc1)NS2(=O)=O (configuration not stated) the Potency was “inactive”.
With Oc1cccc(O)c1 the Potency was “inactive”.
For CN1CCC[C@@H]1Cc1c[nH]c2ccc(CCS(=O)(=O)c3ccccc3)cc12, the Potency was “inactive”.
For O=C(O)c1ccccc1-c1ccc(C(F)(F)F)cc1, the Potency was “inactive”.
For COc1ccc2cc1Oc1cc3c(cc1OC)CC[N+](C)(C)[C@H]3Cc1ccc(cc1)Oc1c(OC)c(OC)cc3c1[C@@H](C2)[N+](C)(C)CC3, the Potency was “inactive”.
For NC(=O)c1ncn([C@@H]2O[C@H](CO)[C@@H](O)[C@H]2O)n1, the Potency was 14.8 µM (active).
